A selection: hits, their analogues and other compounds. The true share with any hit is near 6.2%.
KB-V1 MDR tox = qHTS assay for MDR1-selective chemotherapeutics: Primary screen using the drug-selected MDR subline cells KB-V1. KB-V1 MDR cells viability, CellTiter-Glo, 72 h. Potency, µM (series often up to 46.1 µM), most hits filed as cytotoxic. actives 3.4% (n = 400,000). AID 1347076, 2019; further: on the % scale 0 is the no-effect control and ±100 the full control effect; nearly all actives have a fitted effect of over 60% in size
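Following 72 h at 37 degrees C with compound, KB-V1 cell viability was read by CellTiter-Glo luminescence, medium being phenol-red-free DMEM plus 10% FBS; concentration-response parameters came from normalized, curve-fitted qHTS data.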
HT1080NT lethal = qHTS for induction of synthetic lethality in tumor cells producing 2HG: qHTS for the HT-1080-NT fibrosarcoma cell line; actives 1.6% (n = 360,000); HT-1080-NT fibrosarcoma viability, CellTiter-Glo ATP luminescence, 48 h; AID 686970, 2013; Potency, µM (doses to about 46.1 µM), for the others: top-dose activity, negative = less viability, usual class: cytotoxic;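 further: NT is the 2HG producing partner of a matched IDH1 knockdown line; 0% = DMSO-treated cells and -100% = media-only wells without cells; nearly all actives have a fitted effect of over 55% in size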
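Toxicity toward the 2HG-producing NT line was scored as %Activity, normalised to DMSO and no-cell wells, from CellTiter-Glo luminescence after 48 hours' treatment.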
ATXN2 expr inh = Primary qHTS for Inhibitors of ATXN expression; HEK-293 ATXN2-luciferase reporter, luminescence, 24 h; Potency, µM (titrated, usually from 57 µM), inactives show at the top dose activity change, negative = inhibition, hits mostly inhibitors; actives 0.72% (n = 360,000); further: on the % scale 0 is the no-effect control and ±100 the full control effect; nearly all actives have a fitted effect of over 55% in size
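ATXN2-luciferase reporter cells (luciferase flanked by upstream and downstream ATXN2 gene portions) were treated 24 h at 37 °C with compounds at up to 57 uM. SteadyGlo luminescence gave expression; GF-AFC fluorescence gave viability.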
ATXN viability = Viability Counterscreen for Primary qHTS for Inhibitors of ATXN expression. Potency, µM (highest dose often 56.7 µM), hits mostly cytotoxic. S2 cells (HEK-293 line with an ATXN2-luciferase reporter) viability, CellTiter-Fluor protease fluorescence, 24 h. AID 651635, 2014. actives 0.49% (n = 400,000); further: nearly all actives have a fitted effect of over 40% in size
HT1080 IDH1KD tx = qHTS for induction of synthetic lethality in tumor cells producing 2HG: qHTS for the HT-1080-IDH1KD cell line; HT-1080 IDH1 knockdown viability, ATP luminescence, 48 h; Potency, µM (titrated, usually from 46.1 µM), for the others: at the highest dose activity, negative = toxicity, most hits filed as cytotoxic; actives 2% (n = 360,000); AID 686971, 2013;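 further: 0% = DMSO wells and -100% = cell-free medium wells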
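Knockdown cells (IDH1KD HT-1080) received compounds 2 h after plating at 750 cells/well and were kept 48 h at 37 °C in 5% FBS RPMI. A CellTiter-Glo luminescence read gave % activity for curve fitting.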
KB-3-1 tox = qHTS assay for MDR1-selective chemotherapeutics: Primary screen using the parental adenocarcinoma cell KB-3-1; actives 1.4% (n = 400,000); AID 1347075, 2019; KB-3-1 viability, CellTiter-Glo ATP luminescence, 72 h; Potency, µM (series often up to 46.1 µM), most hits filed as cytotoxic; further: on the % scale 0 is the no-effect control and ±100 the full control effect; nearly all actives have a fitted effect of over 60% in size
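Cells are dispensed, compounds pinned in, plates held at 37 °C for 72 h, then CellTiter-Glo is added and luminescence read after 10 minutes. Cell line: parental KB-3-1 in phenol-red-free DMEM, 10% FBS.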
* hit, by the source's call; i = inactive; ? = inconclusive; / = not tested or not shown; ! = not confirmed by another sample. The call rests on the fitted dose curve; in most records, active means well fitted curve in the direction sought with a large enough effect; inconclusive means small, poorly fitted or top-dose-only effect, or another doubt; inactive means no such curve, though single readings can be large; an effect the other way counts as inactive or inconclusive. Potency means the concentration at half of the fitted maximal effect.

SMILES	KB-V1 MDR tox	HT1080NT lethal	ATXN2 expr inh	ATXN viability	HT1080 IDH1KD tx	KB-3-1 tox
Cc1ccc(S(=O)(=O)CC(CN2CCCCC2)N2CCCCC2)cc1 (centres undefined)	i	18µM*	?	i	18µM*	?
COc1ccc(CN2CCOc3ccc(CN4CCC(Oc5cccnc5)CC4)cc3C2)cc1	/	/	/	i	/	/
COc1cccc(Nc2nnc(SCc3nc4ccccc4s3)s2)c1	?	-13%	35%	i	-3%	i
COc1ccc(-c2nnc3c4ccccc4c(C)nn23)cc1	3.7µM*	?	38%	i	?	i
COc1ccc(NC(=O)C2CC(c3cc(OC)c(OC)c(OC)c3)=NO2)cc1OC (centres undefined)	13µM*	4%	2%	i	-14%	i
Cc1ccnc(NC(=O)C2CCN(S(=O)(=O)c3ccc(Cl)c(C(F)(F)F)c3)CC2)c1	?	-5%	5%	i	16%	i
O=C(NC1CCCC1)c1cnn2c(C(F)(F)F)cc(-c3ccc4c(c3)OCO4)nc12	?	4%	?	i	10%	i
N#CC(C#N)=c1ccc2c(c1)N1C3=C(CCCC3)CC3CCCCC31N=2 (centres undefined)	?	0%	?	?	-1%	?
CC(NC(=O)c1ccc(N2CCCC2)c([N+](=O)[O-])c1)c1ccc(S(N)(=O)=O)cc1 (centres undefined)	?	-3%	-4%	i	0%	i
COc1ccc(-c2nc(CSCC(=O)N3CCc4ccccc43)c(C)o2)cc1OC	i	1%	-15%	i	-1%	i
CCc1cc(C(=O)Nc2cc(S(=O)(=O)N(CC)CC)ccc2N2CCN(C)CC2)sc1C	i	-9%	-4%	i	-7%	i
Cc1ccc(S(=O)(=O)Nc2ccccc2-c2ccccc2)cc1	?	2.9µM*	-21%	?	4.1µM*	3.3µM*
NNc1nc(-c2ccccc2)cc(-c2ccccc2O)n1	5.2µM*	?	-37%	i	13µM*	?
Cc1ccc(CC(=O)Nc2ccc3c(c2)N(C)C(=O)c2ccccc2S3)cc1	18µM*	/	-37%	i	/	i
Cc1ccc([C@H]2C[C@@H](O)[C@H](n3cc(C4CC4)nn3)CN2CC2CCCCC2)cc1	i	0%	-10%	i	5%	i
CCc1ccc(-n2c(=O)c3sc4ccccc4c3n(CC(=O)N(CC)Cc3ccccc3)c2=O)cc1	i	/	9%	?	/	i
Cc1cc(C)cc(N2CC(O)=C(c3nc4ccccc4c(=O)[nH]3)C2=N)c1	?	-20%	1%	i	-15%	15µM*
COc1ccc(-c2cc(C)no2)cc1S(=O)(=O)N(C)c1cccc(C)c1	i	-4%	-14%	i	-7%	i
COc1ccc(NS(=O)(=O)c2cc(C)ccc2C)cc1	i	-25%	-12%	i	?	7.3µM*
O=S(=O)(c1ccccc1)N1CCN(C(=S)NCc2ccccc2)CC1	?	2%	-23%	i	-8%	i
Cc1ccc(NC(=O)Cn2cc(S(=O)(=O)NC(C)C)c(S(=O)(=O)NC(C)C)c2)cc1Cl	i	/	?	?	/	?
CC(C)CC(=O)Nc1nnc(S(=O)(=O)N(C)Cc2ccc(Cl)cc2)s1	i	/	/	/	/	i
COc1ccc(-c2ccc3ncnc(N(C)Cc4csc(C)n4)c3c2)cc1OC	i	/	/	/	/	?
Cc1cc(C)c(C(=O)OCc2csc(CC(=O)Nc3ccccc3C)n2)c(C)c1	i	-5%	-17%	i	-4%	i
COC(=O)c1cc(OC)c(OC)cc1NC(=O)CN1CCCCC1	16µM*	26%	-6%	i	15%	i
SMILES	KB-V1 MDR tox	HT1080NT lethal	ATXN2 expr inh	ATXN viability	HT1080 IDH1KD tx	KB-3-1 tox
COc1cccc(C2=NOC(C(=O)Nc3cc(OC)c(OC)c(OC)c3)C2)c1 (centres undefined)	21µM*	0%	-17%	i	-29%	i
CCCCCc1ccc(OCCOCCn2c[n+](C)c3ccccc32)c(CCCCC)c1	i	?	/	18µM*	?	18µM*
Cn1nc(-c2ccc(N3CCCCC3)c(NC(=O)c3ccco3)c2)c2ccccc2c1=O	?	12%	?	?	14%	8.2µM*
COc1cccc(/C=C2\CCC(C3CCCC3)C2=O)c1 (centres undefined)	i	4%	56%	i	6%	i
CN1C[C@@H]2C(c3ccccc3)C3(c4ccc(C#N)cc4)CC2(C3)[C@H]1c1ccccc1 (some centres undefined)	i	-8%	-3%	i	0%	i
CCOc1cc(C(=O)NC2CC(C)(C)NC(C)(C)C2)cc(OCC)c1OCC	i	0%	-13%	?	8%	i
COc1cccc(C2=NOC(C(=O)NCc3cccs3)C2)c1 (centres undefined)	?	?	12%	i	21µM*	?
CC(=NNC(=S)N1CC2CCC(CC2)C1)c1cccc(C)n1	?	-21%	-29%	?	?	?
CN(C(=O)/C(N=Nc1cccc(C(F)(F)F)c1)=C(\O)C(F)(F)F)c1ccccc1	?	11µM*	-4%	i	?	i
CCOC(=O)C1=C(Cc2ccc(OC)cc2)C(=O)c2ccccc2C1=O	i	10µM*	?	?	7.9µM*	i
CCCCNCCOCCOc1ccc(C)cc1Br	16µM*	-30%	-8%	i	-23%	i
Cn1c(=O)c(C(=O)NNC(=O)c2cccc(Cl)c2)c(O)c2ccccc21	?	6.5µM*	?	?	9.2µM*	i
CC1CCc2cc(F)ccc2N1C(=O)CSc1nnc(-c2cccs2)n1C (centres undefined)	7.3µM*	-1%	4%	i	2%	i
S=C(Nc1ccccc1)N1CCn2c1nc1ccccc12	i	1.4µM*	-6%	i	?	i
COc1ccc(S(=O)(=O)Nc2c(F)cccc2F)cc1	i	0%	-12%	i	-13%	i
